Experimental data as given in PubChem BioAssay (EPA / NIEHS).
Records with an inconclusive call do not appear. The source made the active and inactive calls. How the source made its calls, unless noted: active means hit-call score of the fitted dose curve at least 0.9, where 1 is the maximum; inconclusive means response in the unintended direction; inactive means score below 0.9.

Assays:
TIMP1, TIMP1 (gene 7076) = assay: LTEA_HepaRG_TIMP1: Life Technologies and Expression Analysis (LTEA) Assay for TIMP1 using HepaRG (AID 2283534; active means hit-call score of the fitted dose curve at least 0.9, where 1 is the maximum; inactive means score below 0.9); details: mRNA level, 48 h; actives raise or lower the signal
Summary of the method: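 Readout is TIMP1 mRNA level measured by qRT-PCR and normalized to three housekeeping genes. Human HepaRG cells were treated for 48 h in duplicate at eight concentrations up to 100 uM (0.5% DMSO); gain or loss fitted against DMSO.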

[1] = read-out: Tumor necrosis factor receptor 1 (TNFRSF1A), TNFRSF1A (gene 7132); assay: LTEA_HepaRG_TNFRSF1A: Life Technologies and Expression Analysis (LTEA) Assay for Tumor necrosis factor receptor 1 (TNFRSF1A) using HepaRG (AID 2283535; active means hit-call score of the fitted dose curve at least 0.9, where 1 is the maximum; inactive means score below 0.9); details: mRNA level, 48 h; actives raise or lower the signal
Summary of the method: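 Read-out is TNFRSF1A transcript level by TaqMan qRT-PCR, normalized to three housekeeping genes, scored as gain or loss of signal versus 0.5% DMSO. Human HepaRG cells received test chemicals for 48 h at up to 100 uM (half-log series).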

[2] = read-out: Thyroid Hormone Responsive (THRSP), THRSP (gene 7069); assay: LTEA_HepaRG_THRSP: Life Technologies and Expression Analysis (LTEA) Assay for Thyroid Hormone Responsive (THRSP) using HepaRG (AID 2283536; active means hit-call score of the fitted dose curve at least 0.9, where 1 is the maximum; inactive means score below 0.9); details: mRNA level, 48 h; actives raise or lower the signal
Summary of the method: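 qRT-PCR read-out (Fluidigm TaqMan), housekeeping-normalized (ACTB/GAPDH/POLR2A). HepaRG, 48 h chemical exposure, 8-pt half-log series from 100 uM in 0.5% DMSO, duplicates. Bidirectional curve fit vs 0.5% DMSO baseline.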

[3] = read-out: Cellular tumor antigen p53 (Homo sapiens) (UniProt P04637); assay: LTEA_HepaRG_TP53: Life Technologies and Expression Analysis (LTEA) Assay for Tumor Protein P53 (TP53) using HepaRG (AID 2283537; active means hit-call score of the fitted dose curve at least 0.9, where 1 is the maximum; inactive means score below 0.9); details: mRNA level, 48 h; actives raise or lower the signal
Summary of the method: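 Differentiated HepaRG cells in serum-free induction medium exposed 48 h in duplicate to 8 half-log concentrations, top 100 uM, 0.5% DMSO. TP53 mRNA by TaqMan qRT-PCR (Fluidigm), normalized to ACTB, GAPDH, POLR2A; fitted bidirectionally versus DMSO.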

[4] = read-out: UDP glucuronosyltransferase (UGT1A1), UGT1A1 (gene 54658); assay: LTEA_HepaRG_UGT1A1: Life Technologies and Expression Analysis (LTEA) Assay for UDP glucuronosyltransferase (UGT1A1) using HepaRG (AID 2283538; active means hit-call score of the fitted dose curve at least 0.9, where 1 is the maximum; inactive means score below 0.9); details: mRNA level, 48 h; actives raise or lower the signal
Summary of the method: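 mRNA induction or loss of UGT1A1, by TaqMan qRT-PCR, in duplicate HepaRG wells after 48 h exposure to half-log dilutions topping at 100 uM; DMSO (0.5%) served as baseline.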

[5] = read-out: UDP glucuronosyltransferase (UGT1A6), UGT1A6 (gene 54578); assay: LTEA_HepaRG_UGT1A6: Life Technologies and Expression Analysis (LTEA) Assay for UDP glucuronosyltransferase (UGT1A6) using HepaRG (AID 2283539; active means hit-call score of the fitted dose curve at least 0.9, where 1 is the maximum; inactive means score below 0.9); details: mRNA level, 48 h; actives raise or lower the signal
Summary of the method: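 HepaRG, 48 h post-plating switch to serum-free induction medium; chemical 48 h, 100 uM top, half-log x8, duplicate, 0.5% DMSO. Phenobarbital 1mM induction control. UGT1A6 mRNA by TaqMan qRT-PCR; gain/loss fit vs DMSO.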

[6] = read-out: X-box binding protein 1 (XBP1), XBP1 (gene 7494); assay: LTEA_HepaRG_XBP1: Life Technologies and Expression Analysis (LTEA) Assay for X-box binding protein 1 (XBP1) using HepaRG (AID 2283540; active means hit-call score of the fitted dose curve at least 0.9, where 1 is the maximum; inactive means score below 0.9); details: mRNA level, 48 h; actives raise or lower the signal
Summary of the method: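 Transcript levels of XBP1, measured by qRT-PCR and normalised to three housekeeping genes, were fitted bidirectionally relative to 0.5% DMSO controls. Human HepaRG cells received eight-point half-log dilutions from 100 uM for 48 h.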

[7] = LTEA_HepaRG_LDH_cytotoxicity: Cytotoxicity Assessment in the Life Technologies and Expression Analysis (LTEA) Assay (AID 2283563);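 on AC50: LDH activity released into spent culture medium as a marker of cell death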
Summary of the method: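 Cells were thawed and plated for 48 h. Medium was then replaced with serum-free induction medium. Chemicals (8 half-log points, maximum 100 uM, 0.5% DMSO) were added in duplicate for 48 h, after which spent medium was assayed for LDH.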

[8] = TOX21_p53_BLA_p2_viability: Viability Assessment in the Tox21 HCT-116 p53 Agonism Beta-lactamase Assay, Phase 2 (AID 2283591);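 further: compound exposure lasted 16 h at 37 °C; actives lower the ATP signal meaning cytotoxicity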
Summary of the method: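 HCT116 p53-bla cells, 4000/well, dosed after 5 h plating (217-fold dilution of DMSO stocks) and incubated 16 h at 37C. Viability taken as cellular ATP by CellTiter-Glo luminescence after 30 min RT; signal loss marks cytotoxicity.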

[9] = target: Cellular tumor antigen p53 (Homo sapiens) (UniProt P04637); assay: TOX21_p53_BLA_p2_ratio: Tox21 HCT-116 p53 Agonism Beta-lactamase Assay, Ratio, Phase 2 (AID 2283592)
Cellular tumor antigen p53 (Homo sapiens), sequence (P04637 whole entry, looked up): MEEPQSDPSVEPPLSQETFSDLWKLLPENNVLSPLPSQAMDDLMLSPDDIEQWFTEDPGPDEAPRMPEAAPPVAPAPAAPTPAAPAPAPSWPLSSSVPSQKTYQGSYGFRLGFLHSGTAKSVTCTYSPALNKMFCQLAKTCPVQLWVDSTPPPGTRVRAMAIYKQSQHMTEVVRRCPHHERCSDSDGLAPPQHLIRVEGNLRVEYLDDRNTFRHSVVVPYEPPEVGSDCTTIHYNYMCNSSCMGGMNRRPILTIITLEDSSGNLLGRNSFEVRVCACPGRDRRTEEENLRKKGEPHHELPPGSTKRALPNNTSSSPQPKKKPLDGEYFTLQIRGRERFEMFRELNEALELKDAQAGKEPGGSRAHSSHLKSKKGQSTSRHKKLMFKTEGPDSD
Summary of the method: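 Plated HCT116 p53-bla cells (4000/well) received compound after 5 h, then 16 h at 37C/5% CO2. CCF4-AM added, 2 h RT. Ratio of 460 to 530 nm emission taken as the p53 reporter signal.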

[10] = TOX21_p53_BLA_p3_viability: Viability Assessment in the Tox21 HCT-116 p53 Agonism Beta-lactamase Assay, Phase 3 (AID 2283593);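 further: cells exposed to compound for 16 h before reading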
Summary of the method: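 HCT116 cells, 4000/well, dosed 5 h after plating by pin transfer (217-fold dilution from DMSO stock) and incubated 16 h at 37C, 5% CO2. Viability read as ATP luminescence with CellTiter-Glo after 30 min at room temperature.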

[11] = target: Cellular tumor antigen p53 (Homo sapiens) (UniProt P04637); assay: TOX21_p53_BLA_p3_ratio: Tox21 HCT-116 p53 Agonism Beta-lactamase Assay, Ratio, Phase 3 (AID 2283596)
Summary of the method: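 Cells were seeded at 4000/well, rested 5 h at 37C, then dosed with DMSO compound solutions (217-fold dilution) for 16 h. CCF4-AM substrate was loaded for 2 h at room temperature, and the 460/530 nm emission ratio was fitted for gain of signal versus DMSO.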

[12] = TOX21_p53_BLA_p4_viability: Viability Assessment in the Tox21 HCT-116 p53 Agonism Beta-lactamase Assay, Phase 4 (AID 2283597);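 further: hits lower the luminescence signal meaning cytotoxicity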
Summary of the method: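 Readout: ATP luminescence (CellTiter-Glo), measured 30 min after reagent addition at RT. The reagent followed a 2 h CCF4-AM incubation, and the cells had been exposed to compound for 16 h at 37C.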

[13] = target: Cellular tumor antigen p53 (Homo sapiens) (UniProt P04637); assay: TOX21_p53_BLA_p5_ratio: Tox21 HCT-116 p53 Agonism Beta-lactamase Assay, Ratio, Phase 5 (AID 2283599)
Summary of the method: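 HCT-116 p53-bla cells (4000/well) plated 5 h, dosed with compound (217-fold DMSO dilution) for 16 h at 37 C; CCF4-AM substrate 2 h at room temperature. Activity is the 460/530 nm emission ratio (405 nm excitation), fitted in gain-of-signal direction versus DMSO.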

[14] = TOX21_p53_BLA_p5_viability: Viability Assessment in the Tox21 HCT-116 p53 Agonism Beta-lactamase Assay, Phase 5 (AID 2283600)
Summary of the method: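 Workflow: seed 4000 cells per well, wait 5 h, add compounds (DMSO, 217-fold dilution), incubate 16 h, load CCF4-AM 2 h, add CellTiter-Glo, read luminescence after 30 min.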

[15] = target: Cellular tumor antigen p53 (Homo sapiens) (UniProt P04637); assay: TOX21_p53_BLA_p4_ratio: Tox21 HCT-116 p53 Agonism Beta-lactamase Assay, Ratio, Phase 4 (AID 2283601)
Summary of the method: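 HCT-116 p53 beta-lactamase reporter cells (4000/well) preincubated 5 h, then compound (217-fold dilution of DMSO stock) for 16 h at 37C. CCF4-AM substrate added 2 h at room temperature; 460/530 nm emission ratio fitted upward versus DMSO.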

[16] = Tanguay_ZF_120hpf_MORT_legacy: (Legacy) Oregon State University Tanguay Lab 120 Hour Post-fertilization zebrafish Assay for Mortality (AID 2283633);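 on AC50: fitted as increase in binary mortality versus DMSO negative control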
Summary of the method: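 5D WT zebrafish, chorion removed 4 hpf; 1 embryo/well from 6 hpf; static exposure to 120 hpf, 28C, dark, sealed. Final DMSO 0.64%. Readout: binary mortality, brightfield, 24 + 120 hpf; DMSO as negative control.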

[17] = Tanguay_ZF_120hpf_YSE_legacy: (Legacy) Oregon State University Tanguay Lab 120 Hour Post-fertilization zebrafish Assay for Yolk Sac Edema (AID 2283634);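 on AC50: actives raise the incidence of yolk sac edema above the DMSO baseline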
Summary of the method: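 Dechorionate (pronase, 4 hpf) → place one 6 hpf embryo per well → static compound exposure, sealed and foil-covered, 28C, to 120 hpf → record yolk sac edema as present or absent. Final DMSO 0.64%.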

[18] = Tanguay_ZF_120hpf_AXIS_legacy: (Legacy) Oregon State University Tanguay Lab 120 Hour Post-fertilization zebrafish Assay for Body Axis Malformation (AID 2283635);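 on AC50: potency for an increased fraction of larvae scored with body axis malformation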
Summary of the method: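 Chorion is removed with pronase at 4 hpf, then single 6 hpf embryos are dosed (final DMSO 0.64%) and held statically at 28C in sealed, foil-covered plates. At 120 hpf body axis malformation is recorded as present or absent.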

[19] = Tanguay_ZF_120hpf_EYE_legacy: (Legacy) Oregon State University Tanguay Lab 120 Hour Post-fertilization zebrafish Assay for Eye Malformation (AID 2283636);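 further: binary presence or absence of eye malformation scored by brightfield in 120 hpf larvae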
Summary of the method: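 5D wild-type embryos, pronase-dechorionated at 4 hpf; static exposure 6–120 hpf, 28C, dark; DMSO 0.64% final; 5uM trimethyltin chloride positive control. Binary eye-defect scoring at 120 hpf; dead embryos not scored.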

Measured: AC50

CCCOCC(=Nc1ccc(Cl)cc1C(F)(F)F)n1ccnc1
inactive: [6] | [16] | [17] | [18]
active: TIMP1, TIMP1 (gene 7076) 88.9 µM | [1] 93.7 µM | [2] 19.1 µM | [3] 86.9 µM | [4] 3.03 µM | [5] 69 µM | [7] 78.9 µM | [8] 23.7 µM | [9] 39.9 µM | [10] 35.4 µM | [11] 68.1 µM | [12] 24.9 µM | [13] 48.5 µM | [14] 31.2 µM | [15] 46.2 µM

CC(C)N(C(=O)SCC(Cl)=C(Cl)Cl)C(C)C
inactive: all assays above

CSc1nc(NC(C)C)nc(NC(C)C)n1
active: [2] 76.7 µM | [4] 2.47 µM | [6] 50 µM
not listed: [8] | [10] | [12] | [13] | [15]
inactive: all other assays above

COc1cc(OC)nc(Sc2cccc(Cl)c2C(=O)O)n1
not listed: [4]
inactive: all other assays above

COP(=O)(OC)C(O)C(Cl)(Cl)Cl (stereo unspecified)
active: TIMP1, TIMP1 (gene 7076) 0.0702 µM | [1] 0.109 µM | [5] 0.103 µM | [17] 56.1 µM
not listed: [4]
inactive: all other assays above

Nc1nc(N)nc(NC2CC2)n1
inactive: all assays above

CCC(CC)Nc1c([N+](=O)[O-])cc(C)c(C)c1[N+](=O)[O-]
active: [2] 36.7 µM | [4] 28.2 µM
inactive: all other assays above

CCOP(=S)(OCC)Oc1ccc2c(C)c(Cl)c(=O)oc2c1
active: [2] 14.8 µM
not listed: [4]
inactive: all other assays above

FC(F)C(F)(F)OCC(Cn1cncn1)c1ccc(Cl)cc1Cl (stereo unspecified)
active: [1] 49.8 µM | [2] 3.87 µM | [3] 31.5 µM | [5] 76.8 µM | [6] 86.9 µM | [7] 75.2 µM | [12] 60.5 µM | [17] 43.2 µM | [18] 15.7 µM | [19] 47.5 µM
inactive: TIMP1, TIMP1 (gene 7076) | [8] | [9] | [10] | [11] | [13] | [14] | [15] | [16]

Cc1nn(-c2cc(NS(C)(=O)=O)c(Cl)cc2Cl)c(=O)n1C(F)F
not listed: [4] | [8] | [10] | [13]
inactive: all other assays above

CC[C@H](C)[C@H]1O[C@]2(C=C[C@@H]1C)C[C@@H]1C[C@@H](C/C=C(\C)[C@@H](O[C@H]3C[C@H](OC)[C@@H](O[C@H]4C[C@H](OC)[C@@H](NC)[C@H](C)O4)[C@H](C)O3)[C@@H](C)/C=C/C=C3\CO[C@@H]4[C@H](O)C(C)=C[C@@H](C(=O)O1)[C@]34O)O2
active: [1] 12 µM | [3] 86.7 µM | [5] 12.5 µM | [6] 12.8 µM | [7] 18.2 µM | [8] 13.5 µM | [9] 59.1 µM | [10] 14.4 µM | [11] 54.1 µM | [12] 8.89 µM | [13] 56.9 µM | [14] 14.9 µM | [15] 32.7 µM | [16] 5.52 µM | [17] 0.247 µM
inactive: TIMP1, TIMP1 (gene 7076) | [2] | [18] | [19]

CCc1cnc(C2=NC(C)(C(C)C)C(=O)N2)c(C(=O)O)c1 (stereo unspecified)
inactive: TIMP1, TIMP1 (gene 7076) | [1] | [2] | [5] | [6] | [7] | [16] | [17] | [18] | [19]

CN(C)NC(=O)CCC(=O)O
not listed: [4]
inactive: all other assays above

CC(C)[C@H](C(=O)O[C@H](C#N)c1cccc(Oc2ccccc2)c1)c1ccc(Cl)cc1
active: [17] 3.2 µM | [18] 1.96 µM | [19] 2.82 µM
not listed: [4] | [8] | [11]
inactive: all other assays above
